# Laboratory results taken from PubChem BioAssay (EPA / NIEHS).
# Records with an inconclusive call do not appear. Calls of active or inactive are those of the source. Rule for the calls, unless noted: active = hit-call score of the fitted dose curve at least 0.9, where 1 is the maximum; inactive = score below 0.9.
# How the values were obtained:
# [1] = target: Nuclear respiratory factor 1 (Homo sapiens) (UniProt Q16656); assay: ATG_NRF1_CIS: Attagene CIS-FACTORIAL HepG2 Assay for human Nuclear Respiratory Factor 1 (NRF1) Orphan Gene (AID 2282987); conditions: HepG2 NRF1 cis-element reporter, Attagene multiplex; actives raise or lower the signal
# Sequence of Nuclear respiratory factor 1 (Homo sapiens) (Q16656 whole entry, looked up): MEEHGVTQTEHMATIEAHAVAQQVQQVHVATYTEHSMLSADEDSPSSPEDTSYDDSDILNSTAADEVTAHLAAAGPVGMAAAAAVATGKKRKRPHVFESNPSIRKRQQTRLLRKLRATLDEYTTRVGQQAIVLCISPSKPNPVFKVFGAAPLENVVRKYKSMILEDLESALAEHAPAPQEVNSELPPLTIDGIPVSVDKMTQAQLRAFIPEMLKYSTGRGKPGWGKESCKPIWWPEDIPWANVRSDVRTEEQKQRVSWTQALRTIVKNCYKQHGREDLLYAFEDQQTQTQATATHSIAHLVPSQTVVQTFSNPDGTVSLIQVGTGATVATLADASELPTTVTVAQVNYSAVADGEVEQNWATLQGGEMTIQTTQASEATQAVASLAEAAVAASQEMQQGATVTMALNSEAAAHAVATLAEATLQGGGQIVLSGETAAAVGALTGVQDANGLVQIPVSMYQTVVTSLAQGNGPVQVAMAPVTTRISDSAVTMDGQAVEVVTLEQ
# Procedure, shortened: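 Using DMSO as baseline, gain- or loss-of-signal was fitted for reporter mRNA levels in HepG2 cells transiently transfected with cis-regulated reporter units. Samples were taken 24 h after dosing and read by RT-PCR with capillary electrophoresis.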
# [2] = ATG_NFI_CIS: Attagene CIS-FACTORIAL HepG2 Assay for human Nuclear Factor I (NFI) (AID 2282989); conditions: HepG2 cis-regulatory reporter, NFI response element transcription; actives raise or lower the signal
# Procedure, shortened: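 Multiplexed cis-reporter system in human HepG2 cells reports native TF activity as reporter mRNA induction 24 h post-dose. Fragments labelled with 6-FAM, HpaI-digested and resolved by capillary electrophoresis; activity fitted both directions versus DMSO.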
# [3] = target: Myc proto-oncogene protein (Homo sapiens) (UniProt P01106); assay: ATG_Myc_CIS: Attagene CIS-FACTORIAL HepG2 Assay for human Myelocytomatosis (Myc) Proto-Oncogene Transcription Factor (AID 2282990); conditions: HepG2, Attagene cis-reporter transcription factor activity; actives raise or lower the signal
# Sequence of Myc proto-oncogene protein (Homo sapiens) (P01106 whole entry, looked up): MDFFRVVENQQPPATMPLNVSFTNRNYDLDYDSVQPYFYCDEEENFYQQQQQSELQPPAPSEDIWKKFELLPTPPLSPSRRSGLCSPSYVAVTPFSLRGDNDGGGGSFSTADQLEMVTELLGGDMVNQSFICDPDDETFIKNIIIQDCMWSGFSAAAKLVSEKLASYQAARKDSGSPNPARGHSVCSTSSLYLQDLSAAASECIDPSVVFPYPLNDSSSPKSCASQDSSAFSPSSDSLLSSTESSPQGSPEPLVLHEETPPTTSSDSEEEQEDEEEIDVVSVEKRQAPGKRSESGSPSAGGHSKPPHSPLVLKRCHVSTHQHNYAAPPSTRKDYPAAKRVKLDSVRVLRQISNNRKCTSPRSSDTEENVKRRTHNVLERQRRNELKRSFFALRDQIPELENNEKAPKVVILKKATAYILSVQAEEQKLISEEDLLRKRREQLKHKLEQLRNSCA
# Procedure, shortened: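 HepG2, transient MRTU transfection (cis promoters, endogenous TFs); 24 h dosing; TriZol RNA → oligo(dT) RT → PCR → 6-FAM primer extension → HpaI cut → CE. Bidirectional fit vs DMSO.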
# [4] = ATG_NRF2_ARE_CIS: Attagene CIS-FACTORIAL HepG2 Assay for human Nuclear Factor Erythroid 2 Related Factor 2 (NFR2) response to Antioxidant Response Elements (ARE) (AID 2282992); conditions: HepG2 Attagene ARE/NRF2 reporter, transcription factor activity; actives raise or lower the signal;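 for AC50: reporter mRNA level measured by RT-PCR and capillary electrophoresis fluorescence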
# Procedure, shortened: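 Transient MRTU transfection of HepG2; 24 h compound exposure; TriZol RNA, RT with oligo(dT), PCR, 6-FAM primer extension, HpaI cut, CE. Bidirectional fit vs DMSO.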
# [5] = ATG_Oct_MLP_CIS: Attagene CIS-FACTORIAL HepG2 Assay for human Octamer-Binding Transcription Factor (Oct) (AID 2282993); conditions: HepG2 Attagene cis-factorial Oct reporter, mRNA; actives raise or lower the signal
# Procedure, shortened: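 After 24 h compound exposure, transfected HepG2 cells were lysed for total RNA; reporter-specific cDNA was PCR-amplified, fluorescently labelled and sized by capillary electrophoresis. Bidirectional curve fitting used DMSO as baseline.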
# [6] = target: Cellular tumor antigen p53 (Homo sapiens) (UniProt P04637); assay: ATG_p53_CIS: Attagene CIS-FACTORIAL HepG2 Assay for human p53 Transcription Factor (AID 2282994); conditions: HepG2 p53 cis-element reporter, Attagene mRNA; actives raise or lower the signal
# Sequence of Cellular tumor antigen p53 (Homo sapiens) (P04637 whole entry, looked up): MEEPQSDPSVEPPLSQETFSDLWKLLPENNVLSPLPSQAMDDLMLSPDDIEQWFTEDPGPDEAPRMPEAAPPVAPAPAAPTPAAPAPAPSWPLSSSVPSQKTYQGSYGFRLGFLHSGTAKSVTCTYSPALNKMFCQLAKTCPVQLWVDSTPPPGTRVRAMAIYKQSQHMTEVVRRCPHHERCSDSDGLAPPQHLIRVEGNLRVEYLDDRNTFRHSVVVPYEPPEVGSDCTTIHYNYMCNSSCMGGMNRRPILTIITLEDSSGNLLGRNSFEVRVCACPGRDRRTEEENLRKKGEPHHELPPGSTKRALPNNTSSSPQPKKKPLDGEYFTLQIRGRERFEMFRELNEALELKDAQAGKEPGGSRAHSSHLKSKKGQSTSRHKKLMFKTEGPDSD
# Procedure, shortened: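 HepG2, transient MRTU transfection (cis promoter elements, endogenous TFs); 24 h dosing; RNA isolation, RT-PCR, 6-FAM primer extension, HpaI digest, CE fluorescence; bidirectional fit vs DMSO.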
# [7] = BSK_3C_TissueFactor: BioMAP Diversity Plus: 3C Assay for Tissue Factor Biomarker Activity (AID 2282997); conditions: BioMAP 3C HUVEC, tissue factor biomarker readout; actives raise or lower the signal
# Procedure, shortened: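 Primary human umbilical vein endothelial cells in the 3C system were exposed to test chemical for 24 h, then Tissue Factor measured by ELISA. Activity was fitted bidirectionally against DMSO as negative control and baseline.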
# [8] = BSK_3C_uPAR: BioMAP Diversity Plus: 3C Assay for Urokinase-type plasminogen activator receptor (uPAR) Biomarker Activity (AID 2282998); conditions: BioMAP 3C HUVEC, uPAR biomarker ELISA; actives raise or lower the signal
# Procedure, shortened: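 Values derive from bidirectional curve fitting relative to DMSO, which served as baseline of activity. uPAR was measured by ELISA in human umbilical vein endothelial primary cultures 24 h after compound addition.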
# [9] = BSK_3C_VCAM1: BioMAP Diversity Plus: 3C Assay for Vascular cell adhesion molecule 1 (VCAM1) Biomarker Activity (AID 2282999); conditions: BioMAP 3C HUVEC, VCAM1 ELISA, cytokine-stimulated; actives raise or lower the signal
# Procedure, shortened: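 Endothelial cells from human umbilical vein are treated with test chemical. At 24 h, VCAM-1 is measured by ELISA, and responses in either direction are fitted relative to DMSO.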
# [10] = BSK_4H_Eotaxin3: BioMAP Diversity Plus: 4H Assay for Eotaxin 3 Biomarker Activity (AID 2283000); conditions: primary human endothelial cells (HUVEC); actives raise or lower the signal;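 for outcome: CCL26 protein level quantified by ELISA in parallel with SRB cytotoxicity check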
# Procedure, shortened: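 HUVEC, 24 h post-dose, ELISA for Eotaxin-3/CCL26. Gain or loss of signal fitted bidirectionally vs DMSO baseline.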
# [11] = target: human Peroxisome Proliferator-activated Receptor alpha (PPARa), PPARA (gene 5465) (UniProt Q07869); assay: ATG_PPARa_TRANS: Attagene TRANS-FACTORIAL HepG2 Assay for human Peroxisome Proliferator-activated Receptor alpha (PPARa) (AID 2283001; active = hit-call score of the fitted dose curve at least 0.9, where 1 is the maximum)
# Sequence of human Peroxisome Proliferator-activated Receptor alpha (PPARa), PPARA (gene 5465) (Q07869 whole entry, looked up, the tested form may be a part): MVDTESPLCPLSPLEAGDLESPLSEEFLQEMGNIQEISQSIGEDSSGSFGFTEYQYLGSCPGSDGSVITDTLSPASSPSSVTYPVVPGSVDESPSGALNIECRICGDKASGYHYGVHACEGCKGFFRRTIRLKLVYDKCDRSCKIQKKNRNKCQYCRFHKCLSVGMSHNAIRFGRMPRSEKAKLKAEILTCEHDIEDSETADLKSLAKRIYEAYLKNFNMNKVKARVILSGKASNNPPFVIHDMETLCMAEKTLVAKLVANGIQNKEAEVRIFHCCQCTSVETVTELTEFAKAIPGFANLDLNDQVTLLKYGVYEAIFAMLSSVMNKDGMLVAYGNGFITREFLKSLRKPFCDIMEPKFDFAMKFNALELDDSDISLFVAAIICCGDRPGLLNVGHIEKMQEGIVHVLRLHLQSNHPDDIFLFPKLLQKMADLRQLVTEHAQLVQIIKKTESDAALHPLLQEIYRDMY
# Procedure, shortened: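 Read-out is fluorescence of reporter cDNA fragments resolved by capillary electrophoresis after RT-PCR. Human HepG2 liver cells carried transfected PPARa-Gal4 chimera and GAL4-UAS reporter units, treated 24 h; activity scored as increase over DMSO.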
# [12] = target: human Peroxisome Proliferator-activated Receptor delta (PPARd), PPARD (gene 5467) (UniProt Q03181); assay: ATG_PPARd_TRANS: Attagene TRANS-FACTORIAL HepG2 Assay for human Peroxisome Proliferator-activated Receptor delta (PPARd) (AID 2283002; active = hit-call score of the fitted dose curve at least 0.9, where 1 is the maximum)
# Sequence of human Peroxisome Proliferator-activated Receptor delta (PPARd), PPARD (gene 5467) (Q03181 whole entry, looked up, the tested form may be a part): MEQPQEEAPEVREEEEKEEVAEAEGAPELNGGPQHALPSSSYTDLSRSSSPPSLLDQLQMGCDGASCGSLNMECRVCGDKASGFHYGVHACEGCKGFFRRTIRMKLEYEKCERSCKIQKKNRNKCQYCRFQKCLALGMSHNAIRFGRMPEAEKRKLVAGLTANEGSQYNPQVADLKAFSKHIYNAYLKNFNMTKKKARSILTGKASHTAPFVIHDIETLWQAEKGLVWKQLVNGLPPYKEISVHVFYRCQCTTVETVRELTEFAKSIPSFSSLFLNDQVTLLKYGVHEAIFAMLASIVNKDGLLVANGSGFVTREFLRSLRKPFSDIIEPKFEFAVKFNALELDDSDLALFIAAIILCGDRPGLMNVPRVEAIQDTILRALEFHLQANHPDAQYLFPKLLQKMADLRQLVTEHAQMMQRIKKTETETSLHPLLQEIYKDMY
# Procedure, shortened: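 Transient HepG2 transfection (multiple GAL4-UAS RTUs, chimeric receptor-Gal4); 24 h dosing; total RNA → oligo(dT) RT → PCR → 6-FAM primer extension → HpaI cut → CE. Positive direction vs DMSO.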
# [13] = target: Retinoic acid receptor alpha (Homo sapiens) (UniProt P10276); assay: ATG_RARa_TRANS: Attagene TRANS-FACTORIAL HepG2 Assay for human Retinoic Acid Receptor alpha (RARa) (AID 2283005; active = hit-call score of the fitted dose curve at least 0.9, where 1 is the maximum)
# Sequence of Retinoic acid receptor alpha (Homo sapiens) (P10276 whole entry, looked up, the tested form may be a part): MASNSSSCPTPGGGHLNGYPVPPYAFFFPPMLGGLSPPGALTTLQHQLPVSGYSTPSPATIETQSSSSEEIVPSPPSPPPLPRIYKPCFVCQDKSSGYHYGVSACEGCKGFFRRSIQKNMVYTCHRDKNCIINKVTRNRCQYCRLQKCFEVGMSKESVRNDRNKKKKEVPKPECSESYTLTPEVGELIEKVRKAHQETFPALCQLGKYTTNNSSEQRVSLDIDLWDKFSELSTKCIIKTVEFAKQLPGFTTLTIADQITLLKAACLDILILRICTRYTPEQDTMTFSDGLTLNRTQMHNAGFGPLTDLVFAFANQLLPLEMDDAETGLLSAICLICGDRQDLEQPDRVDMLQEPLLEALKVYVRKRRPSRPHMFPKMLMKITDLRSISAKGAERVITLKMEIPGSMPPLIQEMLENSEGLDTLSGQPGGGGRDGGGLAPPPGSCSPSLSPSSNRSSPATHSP
# Procedure, shortened: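 Reporter transcripts, measured by RT-PCR with fluorescent labeling and capillary electrophoresis after 24 h dosing, reflect activity of an exogenous human RARa–GAL4 fusion in transiently transfected HepG2. Fitted for increase relative to DMSO.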
# [14] = target: Peroxisome proliferator-activated receptor gamma (Homo sapiens) (UniProt P37231); assay: ATG_PPARg_TRANS: Attagene TRANS-FACTORIAL HepG2 Assay for human Peroxisome Proliferator-activated Receptor-gamma (PPARg) (AID 2283007; active = hit-call score of the fitted dose curve at least 0.9, where 1 is the maximum)
# Sequence of Peroxisome proliferator-activated receptor gamma (Homo sapiens) (P37231 whole entry, looked up, the tested form may be a part): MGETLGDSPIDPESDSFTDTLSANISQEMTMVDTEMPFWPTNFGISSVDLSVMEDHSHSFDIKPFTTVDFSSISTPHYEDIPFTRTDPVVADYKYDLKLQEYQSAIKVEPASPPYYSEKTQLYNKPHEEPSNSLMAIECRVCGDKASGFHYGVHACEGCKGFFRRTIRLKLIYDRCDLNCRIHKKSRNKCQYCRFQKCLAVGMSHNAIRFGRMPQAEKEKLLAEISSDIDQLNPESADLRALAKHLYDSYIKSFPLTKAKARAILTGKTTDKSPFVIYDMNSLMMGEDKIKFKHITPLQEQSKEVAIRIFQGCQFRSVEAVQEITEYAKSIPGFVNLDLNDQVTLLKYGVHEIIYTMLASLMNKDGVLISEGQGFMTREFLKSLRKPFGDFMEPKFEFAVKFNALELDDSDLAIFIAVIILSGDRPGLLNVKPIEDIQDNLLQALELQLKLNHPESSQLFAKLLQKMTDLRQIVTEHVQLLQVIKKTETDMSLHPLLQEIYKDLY
# Procedure, shortened: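 Endpoint reflects upward reporter mRNA change versus DMSO controls. Setup: transiently transfected HepG2, GAL4-UAS reporters driven by chimeric NR-Gal4, 24 h incubation, RT-PCR with capillary electrophoresis read-out.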
# [15] = target: Nuclear receptor subfamily 1 group I member 2 (Homo sapiens) (UniProt O75469); assay: ATG_PXR_TRANS: Attagene TRANS-FACTORIAL HepG2 Assay for human Pregnane X Receptor (PXR) (AID 2283008; active = hit-call score of the fitted dose curve at least 0.9, where 1 is the maximum)
# Sequence of Nuclear receptor subfamily 1 group I member 2 (Homo sapiens) (O75469 whole entry, looked up, the tested form may be a part): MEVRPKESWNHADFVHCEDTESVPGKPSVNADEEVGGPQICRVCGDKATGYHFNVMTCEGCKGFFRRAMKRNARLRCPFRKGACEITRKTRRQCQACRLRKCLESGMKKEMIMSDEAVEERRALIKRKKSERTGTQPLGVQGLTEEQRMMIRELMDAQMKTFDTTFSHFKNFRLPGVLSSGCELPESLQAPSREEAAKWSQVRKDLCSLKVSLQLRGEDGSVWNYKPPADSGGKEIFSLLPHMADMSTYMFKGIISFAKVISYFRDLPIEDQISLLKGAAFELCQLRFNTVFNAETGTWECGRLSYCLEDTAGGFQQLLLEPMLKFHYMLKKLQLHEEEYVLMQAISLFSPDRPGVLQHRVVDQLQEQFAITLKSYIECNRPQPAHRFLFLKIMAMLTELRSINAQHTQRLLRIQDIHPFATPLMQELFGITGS
# Procedure, shortened: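 Read-out is fluorescence of labelled reporter cDNA fragments separated by capillary electrophoresis after RT-PCR and HpaI digestion. Source: HepG2 cells carrying PXR-GAL4/UAS reporter constructs, treated 24 h; activity fitted upward relative to DMSO.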
# [16] = target: human Retinoic Acid Receptor gamma (RARg), RARG (gene 5916) (UniProt P13631); assay: ATG_RARg_TRANS: Attagene TRANS-FACTORIAL HepG2 Assay for human Retinoic Acid Receptor gamma (RARg) (AID 2283009; active = hit-call score of the fitted dose curve at least 0.9, where 1 is the maximum)
# Sequence of human Retinoic Acid Receptor gamma (RARg), RARG (gene 5916) (P13631 whole entry, looked up, the tested form may be a part): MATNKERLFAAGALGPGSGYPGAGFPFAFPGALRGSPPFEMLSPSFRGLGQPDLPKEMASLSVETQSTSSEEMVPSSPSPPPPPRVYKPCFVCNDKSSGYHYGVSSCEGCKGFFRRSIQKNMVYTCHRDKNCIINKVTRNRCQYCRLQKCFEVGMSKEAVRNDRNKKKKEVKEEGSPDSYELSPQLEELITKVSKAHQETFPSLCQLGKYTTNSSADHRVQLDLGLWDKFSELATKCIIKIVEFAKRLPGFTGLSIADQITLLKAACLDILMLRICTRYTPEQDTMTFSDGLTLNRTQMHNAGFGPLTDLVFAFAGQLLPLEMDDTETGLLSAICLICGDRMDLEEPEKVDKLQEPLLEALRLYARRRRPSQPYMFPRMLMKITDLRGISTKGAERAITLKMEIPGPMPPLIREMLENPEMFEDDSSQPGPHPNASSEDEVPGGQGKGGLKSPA
# Procedure, shortened: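 HepG2 transiently transfected with GAL4-UAS reporter units and chimeric NR-Gal4 constructs; 24 h compound exposure. Reporter mRNA quantified by RT-PCR, FAM labeling, HpaI digestion and capillary electrophoresis; gain-of-signal versus DMSO.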
# [17] = ATG_NF_kB_CIS: Attagene CIS-FACTORIAL HepG2 Assay for human Nuclear Factor Kappa B (NF-kB) (AID 2282991); conditions: HepG2 Attagene cis-factorial NF-kB reporter mRNA; actives raise or lower the signal
# Procedure, shortened: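 Endpoint from a 52-component multiplexed HepG2 reporter panel: cis-regulated transcription units transiently transfected, 24 h dosing, reporter mRNA quantified by RT-PCR and capillary electrophoresis, scored as increase or decrease against DMSO.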
# [18] = target: human Retinoic Acid Receptor beta (RARb), RARB (gene 5915) (UniProt P10826); assay: ATG_RARb_TRANS: Attagene TRANS-FACTORIAL HepG2 Assay for human Retinoic Acid Receptor beta (AID 2283004; active = hit-call score of the fitted dose curve at least 0.9, where 1 is the maximum)
# Sequence of human Retinoic Acid Receptor beta (RARb), RARB (gene 5915) (P10826 whole entry, looked up, the tested form may be a part): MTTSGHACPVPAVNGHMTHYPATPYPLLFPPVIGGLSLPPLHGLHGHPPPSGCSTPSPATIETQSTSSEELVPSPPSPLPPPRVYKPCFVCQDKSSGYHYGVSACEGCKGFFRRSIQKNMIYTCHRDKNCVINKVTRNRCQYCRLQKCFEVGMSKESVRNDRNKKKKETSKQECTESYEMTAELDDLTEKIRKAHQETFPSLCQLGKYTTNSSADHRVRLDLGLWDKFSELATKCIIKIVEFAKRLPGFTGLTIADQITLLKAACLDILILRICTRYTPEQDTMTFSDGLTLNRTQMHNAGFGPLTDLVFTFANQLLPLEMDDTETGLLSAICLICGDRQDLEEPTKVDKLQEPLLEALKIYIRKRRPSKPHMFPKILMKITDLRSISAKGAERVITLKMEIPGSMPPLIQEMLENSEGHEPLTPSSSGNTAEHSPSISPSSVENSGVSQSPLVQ
# Procedure, shortened: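 HepG2 cells transiently transfected with multiplexed GAL4-UAS reporter units expressing chimeric NR–Gal4 fusions; 24 h compound exposure. Reporter mRNA quantified by RT-PCR, 6-FAM labelling, HpaI digestion and capillary electrophoresis; gain-of-signal fitted against DMSO baseline.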
# [19] = BSK_3C_Proliferation: Cell Proliferation Assessment in the BioMAP Diversity Plus: 3C Assay (AID 2283006); conditions: primary human endothelial cells (HUVEC)
# Procedure, shortened: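 Subconfluent HUVEC (3C system) cultured with chemical; relative cell number read at 48 h by sulforhodamine B total-protein staining (0.1% SRB after 10% TCA fixation, 560 nm). Bidirectional fit relative to DMSO.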
# [20] = read-out: Intercellular Adhesion Molecule 1 (ICAM1), ICAM1 (gene 3383); assay: BSK_3C_ICAM1: BioMAP Diversity Plus: 3C Assay for Intercellular Adhesion Molecule 1 (ICAM1) Biomarker Activity (AID 2283003); conditions: primary human endothelial cells (HUVEC); actives raise or lower the signal
# Procedure, shortened: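 HUVEC primary cells stimulated under 3C conditions; ICAM1 measured by ELISA 24 h after compound dosing. Curves fitted bidirectionally against the DMSO baseline. Overt cytotoxicity checked by SRB staining of parallel cultures.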
compound,measurement,setting,value
CC(Oc1cccc(Cl)c1)C(=O)O (centres undefined),outcome,[1],inactive
same,outcome,[2],inactive
same,outcome,[3],inactive
same,outcome,[4],inactive
same,outcome,[5],inactive
same,outcome,[6],inactive
same,outcome,[7],inactive
same,outcome,[8],inactive
same,outcome,[9],inactive
same,outcome,[10],inactive
same,outcome,[11],inactive
same,outcome,[12],inactive
same,outcome,[13],inactive
same,outcome,[14],inactive
same,outcome,[15],inactive
same,outcome,[16],inactive
Cc1nn(-c2cc(NS(C)(=O)=O)c(Cl)cc2Cl)c(=O)n1C(F)F,outcome,[1],inactive
same,outcome,[2],inactive
same,outcome,[3],inactive
same,outcome,[4],inactive
same,outcome,[5],inactive
same,outcome,[6],inactive
same,outcome,[7],inactive
same,outcome,[8],inactive
same,outcome,[9],inactive
same,outcome,[10],inactive
same,outcome,[11],inactive
same,outcome,[12],inactive
same,AC50,[14],28 µM (active)
same,AC50,[15],28.9 µM (active)
Nc1c(Cl)cc([N+](=O)[O-])cc1Cl,outcome,[1],inactive
same,AC50,[2],50 µM (active)
same,outcome,[3],inactive
same,AC50,[17],59.5 µM (active)
same,AC50,[4],41.1 µM (active)
same,AC50,[5],50 µM (active)
same,outcome,[7],inactive
same,outcome,[8],inactive
same,outcome,[9],inactive
same,outcome,[10],inactive
same,outcome,[12],inactive
same,outcome,[18],inactive
same,outcome,[13],inactive
same,outcome,[19],inactive
same,outcome,[14],inactive
same,outcome,[15],inactive
CCOP(=O)(OCC)Oc1cc(C)nc(C(C)C)n1,outcome,[1],inactive
same,outcome,[2],inactive
same,outcome,[3],inactive
same,outcome,[4],inactive
same,outcome,[5],inactive
same,outcome,[6],inactive
same,outcome,[7],inactive
same,outcome,[8],inactive
same,outcome,[9],inactive
same,outcome,[10],inactive
same,outcome,[12],inactive
same,outcome,[14],inactive
CCNc1nc(Cl)nc(NC(C)(C)C#N)n1,outcome,[1],inactive
same,outcome,[2],inactive
same,outcome,[3],inactive
same,outcome,[4],inactive
same,outcome,[5],inactive
same,outcome,[6],inactive
same,outcome,[7],inactive
same,outcome,[8],inactive
same,outcome,[9],inactive
same,outcome,[10],inactive
same,outcome,[11],inactive
same,outcome,[12],inactive
same,outcome,[20],inactive
same,outcome,[14],inactive
C=C(C)[C@H]1Cc2c(ccc3c2O[C@@H]2COc4cc(OC)c(OC)cc4[C@@H]2C3=O)O1,outcome,[1],inactive
same,outcome,[2],inactive
same,outcome,[3],inactive
same,AC50,[17],0.063 µM (active)
same,AC50,[4],0.00527 µM (active)
same,AC50,[5],0.0306 µM (active)
same,AC50,[7],8.69 µM (active)
same,AC50,[8],7.25 µM (active)
same,AC50,[9],20 µM (active)
same,AC50,[10],20 µM (active)
same,outcome,[11],inactive
same,outcome,[12],inactive
same,outcome,[18],inactive
same,outcome,[13],inactive
same,outcome,[14],inactive
same,outcome,[15],inactive
same,outcome,[16],inactive
